Screening results as filed in PubChem BioAssay.
Only some compounds are listed: those with a hit (about 3.8% of all), similar ones and a draw of the others.
NLRP3 yeast inh – inhibitors of NALP3 inflammasome in yeast; AID 2825; Yeast reconstituted NLRP3/ASC/caspase-1, beta-gal luminescence, 24 h; inhibition, % at 10 µM; 0.39% of 330,000 active;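 active means inhibition of 50% or more; inactive means inhibition below 50%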;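 further: plate controls were induced DMSO wells for no effect and uninduced yeast grown without galactose for full effect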
CR mimetic SO – yeast age-related superoxide inhibition as caloric restriction mimetic; S. cerevisiae aged cells, superoxide DHE fluorescence; active compounds read low; superoxide response (% of plate mean), % at 10 µM; 0.18% of 330,000 active;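 active means superoxide response under a set limit, about three screen SD below normal, cut at about 65% in these data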;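 further: yeast aged for seven days with compound at 30 °C before DHE staining; 100% = average MFI of all compound-treated wells on the plate with controls excluded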
TIM10 inh – growth inhibitors of TIM10 yeast strain. S. cerevisiae TIM10 strain growth, BacTiter-Glo luminescence, 24 h. inhibition, % at 10 µM. 1.4% of 330,000 active. AID 463195;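 active means inhibition of 40% or more at the single tested concentration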;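 further: wild-type TIM10 isogenic control strain grown at permissive 25 °C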
tim10-1 inh – inhibits growth of tim10-1 mutant yeast | S. cerevisiae tim10-1 ts strain growth, BacTiter-Glo, 24 h | inhibition, % at 20 µM | 2.2% of 330,000 active | AID 463190;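 active means inhibition of at least 40%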;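 further: mutant grown at 25 °C; 0% = DMSO wells with yeast and 100% = wells holding no yeast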
tim23-1 inh – inhibits growth of tim23-1 mutant yeast | inhibition, % at 20 µM | S. cerevisiae tim23-1 growth, BacTiter-Glo luminescence, 24 h | AID 463212 | 1.3% of 330,000 active;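 active means growth inhibition of the mutant yeast at or above 50%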;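 further: temperature-sensitive mutant grown at 25 °C; plate controls were DMSO-treated mutant yeast for no effect and medium wells lacking yeast for full effect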
NALP3 confirm – confirmation of NALP3 inhibitors in yeast | shares compounds with NLRP3 yeast inh | yeast expressing human NALP3, luminescence | inhibition, % at 10 µM | 81% of 1,300 active; in the data active means inhibition above about 48%
Casp1 ASC ctr – caspase-1-ASC yeast counter-screen hit; shares compounds with NLRP3 yeast inh; yeast expressing Caspase-1-ASC, luminescence counter screen; inhibition, % at 10 µM; 66% of 1,000 active; AID 488784
NALP3 yeast rt – yeast NALP3 inhibition, confirmed on retest; shares compounds with NLRP3 yeast inh; yeast expressing human NALP3, luminescence read-out; inhibition, % at 10 µM; 53% of 1,000 active
tim10-1 conf – confirmation of tim10-1 mutant yeast growth inhibitors | S. cerevisiae tim10-1 ts strain growth, BacTiter-Glo, 24 h | 56% of 7,400 active | inhibition, % at 20 µM | AID 463213 | shares compounds with tim10-1 inh;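 active means inhibition of yeast growth at or above a set limit in either of two repeat tests at 20 µM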;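 further: tim10-1 mutant grown at permissive 25 °C to find synthetic lethal compounds; 0% = DMSO yeast wells and 100% = medium wells without yeast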
tim10 confirm – TIM10 yeast growth inhibition, confirmed; AID 463215; inhibition, % at 10 µM; S. cerevisiae tim10 strain growth, BacTiter-Glo luminescence, 24 h; shares compounds with TIM10 inh; 63% of 4,600 active;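 active means inhibition of yeast growth at or above a set limit in either of two replicates at 10 µM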;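 further: this counterscreen used the strain with wild-type TIM10; 0% = yeast with DMSO and 100% = medium wells lacking yeast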
tim23-1 confirm – tim23-1 yeast growth inhibition, confirmed; shares compounds with tim23-1 inh; inhibition, % at 20 µM; S. cerevisiae tim23-1 growth, BacTiter-Glo luminescence, 24 h; 83% of 4,400 active;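 active means inhibition above about 39% in either of two replicate wells at 20 µM, limit read from the data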;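 further: temperature-sensitive tim23-1 mutant grown at 25 °C; 0% = DMSO wells with yeast and 100% = medium wells without yeast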
The depositor's hits bear a star; / = no result shown. Unless noted, no stated cut-off is given here; in the data, active means inhibition above about 50%; inactive means the rest.

SMILES | NLRP3 yeast inh | CR mimetic SO | TIM10 inh | tim10-1 inh | tim23-1 inh | tim10-1 conf | others
NCCc1nnc(SCc2ccc(F)cc2)o1 | 59* | 91 | -13 | -13 | 9 | / | NALP3 confirm=74*;Casp1 ASC ctr=58*;NALP3 yeast rt=61*
Cc1ccccc1OCC(=O)N(Cc1nc(-c2ccccc2)no1)C(C)C | -4 | 101 | 16 | -21 | 26 | /
O=C1CNC(=S)N1c1nc2ccccc2s1 | 54* | 88 | 21 | -11 | 43 | / | NALP3 confirm=62*;Casp1 ASC ctr=54*;NALP3 yeast rt=59*
COc1ccc(CCNC(=O)Cn2cnc3c(nnn3Cc3ccccc3F)c2=O)cc1OC | -2 | 109 | -11 | -2 | -4 | /
Cc1ccc(Sc2ccc(NC(=O)CCl)cc2)c(C)c1 | 58* | 93 | 59* | 39 | 37 | / | NALP3 confirm=69*;Casp1 ASC ctr=78*;NALP3 yeast rt=58*;tim10 confirm=43*
COc1ccc(CNC(=O)C(C)c2ccc([N+](=O)[O-])cc2)cc1 (stereo unspecified) | 28 | 116 | -5 | 24 | 23 | /
Cc1nc2ccc(C(C(F)(F)F)(C(F)(F)F)C(F)(F)F)cc2[nH]1 | 95* | 88 | 35 | 30 | 59* | / | NALP3 confirm=90*;Casp1 ASC ctr=89*;NALP3 yeast rt=80*;tim23-1 confirm=66*
Nc1ccc2nc(SCc3ccccc3F)sc2c1 | 52* | 87 | 6 | -12 | 63* | / | NALP3 confirm=22;tim23-1 confirm=43*
Cc1cccc(/C=C/c2onc(C)c2[N+](=O)[O-])n1 | 89* | 104 | 68* | 64* | 84* | 61* | NALP3 confirm=63*;Casp1 ASC ctr=96*;NALP3 yeast rt=77*;tim10 confirm=78*;tim23-1 confirm=71*
Cc1nc2sccn2c(=O)c1S(=O)(=O)NCC(C)c1ccccc1 (stereo unspecified) | 6 | 86 | -2 | -8 | 8 | /
Cc1cccc(NC(=O)c2cnc3ccccn3c2=O)c1 | 51* | / | 30 | 6 | 61* | / | NALP3 confirm=77*;tim23-1 confirm=55*
O=C(Nc1ncc(Cc2cccc(Cl)c2)s1)c1cccs1 | 20 | 106 | 67* | 43* | 67* | 38* | tim10 confirm=-19;tim23-1 confirm=55*
NC(=O)c1cc(S(=O)(=O)N2CC=C(c3ccccc3)CC2)cs1 | 14 | 99 | 0 | -4 | 7 | /
COc1ccc(OC)c(/C=C/C(=O)N2CCCc3ccccc32)c1 | 23 | 81 | 7 | 17 | 30 | /
CC(=O)Nc1ccc(-c2cc(NC(C)=O)n(-c3ccccc3)n2)cc1 | 2 | 110 | -4 | -18 | -12 | /
CC(C)(C)c1csc(NC(=O)c2ccccc2O)n1 | 55* | 102 | 67* | 84* | 89* | 84* | NALP3 confirm=55*;Casp1 ASC ctr=59*;NALP3 yeast rt=49;tim10 confirm=72*;tim23-1 confirm=92*
COC(=O)c1c(NC(=O)CCNCc2ccco2)sc2c1CCC2 | 29 | 98 | 3 | 12 | 17 | /
CCOC(=O)C(=N/O)/C(C)=N/NC(=O)C(=O)Nc1cc(Cl)ccc1Cl | 5 | 92 | 24 | 24 | 26 | /
Cc1cc(NC(=O)CC2CCCC2)ccc1Br | 47 | 87 | -5 | -21 | 24 | /
COc1ccc(NC(=O)/C(Cl)=C(/Cl)S(=O)Cc2ccc(Cl)cc2)cn1 (stereo unspecified) | 12 | / | 67* | 50* | 73* | 46* | tim10 confirm=90*;tim23-1 confirm=68*
Oc1c(Cl)cc(Cl)cc1Sc1cc(Cl)cc(Cl)c1O | 97* | 92 | 45* | -80 | 34 | / | NALP3 confirm=99*;tim10 confirm=39*
COc1ccc(/C=C2\Oc3ccccc3C2=O)cc1 | 45 | 88 | 0 | -5 | 31 | /
O=C(c1cccs1)c1no[n+]([O-])c1C(=O)c1cccs1 | 24 | 102 | -6 | 72* | 81* | 87* | tim23-1 confirm=97*
